The whole screen tested about 48,000 compounds, of which about 13,000 (27%) showed an effect of 50% or more. Some of the results follow.
Test system: Wolbachia pipientis
Assay: Anti-Wolbachia Cell-Based Screen
Assay type: functional
Design: scale not given: in the data most compounds retested in dose-response had high values
Conditions: 5 µM

| Compound | Percent Effect [%] |
| --- | --- |
| CC(=O)NCC(Cc1cccc(F)c1)n1cccc1 (configuration not stated) | 7.369 |
| CCS(=O)(=O)c1ccc(N2CCC(NC(C)=O)CC2)cc1 | -5.151 |
| O=C(NCC1CC1)c1cc2c(s1)CCN2C(=O)c1ccc(F)cc1 | 95.26 |
| NC(=O)C1CCCN(c2ncnc3c2Cc2ccccc2OC3)C1 (configuration not stated) | 10.44 |
| Oc1nc(N2CCOCC2)nc2c1CCN(Cc1cccnc1)CC2 | -6.583 |
| CCOCC(=O)N1CCC(Oc2ccc(C(F)(F)F)cn2)CC1 | 5.97 |
| COCCn1ccnc1C1CCCN(C(=O)CSCC2CC2)C1 (configuration not stated) | -1.205 |
| Cc1nn(C)c(N2CCOCC2)c1CNC(C)c1cccnc1 (configuration not stated) | -5.13 |
| COC1CCN(CCNC(=O)NC(C)c2ccc(F)c(F)c2)CC1 (configuration not stated) | 2.95 |
| COCc1nc(Cn2c(C)cc(C(F)(F)F)cc2=O)no1 | 116.4 |
| c1cncc(-c2ccc3c(c2)C2(CCNCC2)CC3)c1 | 1.24 |
| COc1ccc(OC)c(CNCCc2cc(F)cc3c2OCOC3)c1 | 17.88 |
| COCCCN1CCc2cncnc2C1 | -3.846 |
| COc1ccnc(CN2CCCC(CCc3ccc(F)cc3)C2)c1OC (configuration not stated) | -12.62 |
| CN1CCCN(C(=O)c2nc3c(o2)CN(C(=O)c2cccnc2)C3)CC1.O=C(O)C(F)(F)F.O=C(O)C(F)(F)F | -2.795 |
| COCCN(CCOC)C(=O)c1ccc(Cn2nc(C)cc2C)cc1 | -2.502 |
| CC(C)n1nc(CN2CCOCC2)c2c1CN(C(=O)c1ccno1)C2.O=C(O)C(F)(F)F | 102.9 |
| CC1c2ncc(CNC(=O)C3CC3)n2CCN1Cc1ccccn1.O=C(O)C(F)(F)F.O=C(O)C(F)(F)F (configuration not stated) | 93.52 |
| O=C1CCC(C(=O)N2CCC(Cn3cc(C4CCCC4)nn3)CC2)=NN1 | -1.401 |
| CC(C)(C)n1ncc(NCc2ccccc2)c(Cl)c1=O | -16.67 |
| Cc1cccc(N2CC3(COCCN(c4ccncn4)C3)OCC2=O)c1 (configuration not stated) | -13.92 |
| CC(=O)N1N=C(c2ccco2)OC1C(=O)NCCc1ccc(F)cc1 (configuration not stated) | 117.3 |
| Cc1ccc(OCCN2CCC(c3nc(C)n4c(C)csc34)CC2)cc1 | 140.7 |
| Cc1cc(F)ccc1-n1cc(O)c(C(N)=O)n1 | 117.5 |

| Compound | Percent Effect [%] |
| --- | --- |
| Cc1cc(C(=O)N2CCCC2Cn2nc(C)cc2C)on1 (configuration not stated) | -0.3102 |
| CNc1ncc(CN2CCC(c3nnsc3S(C)(=O)=O)CC2)cn1 | 122 |
| CCCNC(=O)CCC(=O)Nc1cc2sc(C)nc2cc1OC | 9.826 |
| Cc1cc(C)c2c(c1)C(NC(=O)CSc1nnc[nH]1)CCO2 (configuration not stated) | 8.701 |
| COc1ccc2c(c1)C(C(=O)N(C)CCc1scnc1C)CC(=O)N2 (configuration not stated) | 13.25 |
| CCOC1CCCN(C(=O)NCCc2ccn(-c3ccccc3)n2)C1 (configuration not stated) | 9.361 |
| CCc1ccc(CN(C)C(=O)C2CC(=O)N(c3cccc(O)c3)C2)nc1 (configuration not stated) | -3.145 |
| CCS(=O)(=O)CC(C)N(C)C(=O)COc1ccccc1C#N (configuration not stated) | 95.28 |
| CCc1nc2n(n1)CCCC2NC(=O)Nc1cc(OC)ccc1C (configuration not stated) | 24.05 |
| CCNc1nc(-c2cccnc2)c(-c2ccnc(NCCO)n2)s1 | 103.5 |
| CCCc1cc(C(=O)N2CCC3(CCCNC3=O)C2)cs1 (configuration not stated) | 9.333 |
| O=C1CCC2(CCN(CCSc3ccccc3)CC2)CN1CCCO | -17.17 |
| Cc1ccc(CN(C)C(=O)NCC(C)(C)S(C)(=O)=O)s1 | -13.6 |
| CC(C)c1nnc2n1CCN(C(=O)c1cn(-c3ccccc3)nn1)C2 | 113.1 |
| CN(C)CCN1CCCC12CCN(Cc1nccn1C)CC2.O=C(O)C(F)(F)F.O=C(O)C(F)(F)F.O=C(O)C(F)(F)F | 106.1 |
| Cc1ccc(C(=O)N2CCN3C[C@H](Oc4cncnc4)C[C@H]3C2)cn1 | -3.915 |
| Cc1nc(C)n(C2CCCN(C(=O)c3ccccc3C)C2)n1 (configuration not stated) | 3.222 |
| Cc1nsc(NCc2ccc(S(=O)(=O)N(C)C(C)C)cc2)n1 | 22.68 |
| O=C(NC1CCCC1)N1C[C@H]2CN(c3ccccn3)C[C@@]2(C(=O)O)C1 | -9.055 |
| Cc1nnc(CN(C)CCCOc2ccc(Cl)cc2)o1 | -9.497 |
| COc1ccc(-c2noc([C@@H](C)NS(=O)(=O)CC(C)C)c2C(=O)O)cc1 | -11.95 |
| O=C(CCC1CCN(C(=O)c2cnco2)CC1)NCc1cccc(Cl)c1 | 11.71 |
| O=C(Nc1ccc2c(c1)OCO2)N1CCN(CCn2ccnc2)CC1 | -13.91 |

From ChEMBL document CHEMBL3988442, “University of Dundee, Small-Polar-MMV Screening Library” (2021)
